# Source: PubChem BioAssay AID1159580 (chemical genetic matrix, 2015)
# Screen size: about 5,500 compounds; about 2,000 (36%) were called active. Not shown: some 18% with an inconclusive outcome. Some of the results follow. Values without a mark were called inactive. No stated cut-off is given here; in the data, active means normalized growth mostly below about 0.91 (no sharp cut-off); inconclusive means no clear call, values can overlap the other calls; inactive means mostly above about 0.92.
# Assay: chemical genetic growth profiling, strain panel (AID 1159580);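 further: tested at 20 µM; growth read once vehicle control cultures reached saturation at 30 °C; 1 = growth at the plate median or of vehicle wells; lower values mean less growth of the strain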
# Conditions: S. cerevisiae deletion strains, growth OD
# [1] = locus YAL013W, strain DEP1, active compounds read low
# [2] = locus YNL322C, strain KRE1, active compounds read low
structure (smiles),measurement,setting,value
CC(N)[C@H](O)c1ccc(O)c(O)c1 (stereo partly specified),normalized growth,[1],0.998
same,normalized growth,"locus YAL040C, strain CLN3, active compounds read low",1.05
same,normalized growth,"locus YCL061C, strain MRC1 (second series), active compounds read low",0.993
same,normalized growth,"locus YDR150W, strain NUM1, active compounds read low",0.995
same,normalized growth,"locus YDR363W, strain ESC2, active compounds read low",0.989
same,normalized growth,"locus YER002W, strain NOP16, active compounds read low",1
same,normalized growth,"locus YJR075W, strain HOC1, active compounds read low",0.983
same,normalized growth,"locus YNL153C, strain GIM3, active compounds read low",0.986
same,normalized growth,"locus YNL175C, strain NOP13, active compounds read low",1.01
same,normalized growth,"locus YNL197C, strain WHI3, active compounds read low",1.01
same,normalized growth,"locus YNL224C, strain SQS1, active compounds read low",0.992
same,normalized growth,[2],1.01
same,normalized growth,"locus YOR083W, strain WHI5 (second series), active compounds read low",0.988
same,normalized growth,"locus YPL055C, strain LGE1, active compounds read low",1
CC(Cc1ccc(O)c(O)c1)C(C)Cc1ccc(O)c(O)c1 (stereo unspecified),normalized growth,[1],0.625 (active)
same,normalized growth,"locus YBR021W, strain FUR4, active compounds read low",0.952
same,normalized growth,"locus YBR229C, strain ROT2, active compounds read low",0.909 (active)
same,normalized growth,"locus YCL029C, strain bik1, active compounds read low",0.916
same,normalized growth,"locus YDL035C, strain GPR1, active compounds read low",0.774 (active)
same,normalized growth,"locus YDL074C, strain BRE1, active compounds read low",0.48 (active)
same,normalized growth,"locus YDL101C, strain DUN1, active compounds read low",0.522 (active)
same,normalized growth,"locus YDL185W, strain tfp1, active compounds read low",0.995
same,normalized growth,"locus YDL192W, strain arf1, active compounds read low",0.896 (active)
same,normalized growth,"locus YDR101C, strain arx1, active compounds read low",0.939
same,normalized growth,"locus YDR162C, strain NBP2, active compounds read low",0.428 (active)
same,normalized growth,"locus YDR318W, strain mcm21, active compounds read low",0.955
same,normalized growth,"locus YDR388W, active compounds read low",0.895 (active)
same,normalized growth,"locus YDR502C, strain sam2, active compounds read low",0.813 (active)
same,normalized growth,"locus YEL061C, strain CIN8, active compounds read low",0.681 (active)
same,normalized growth,"locus YER110C, active compounds read low",0.988
same,normalized growth,"locus YER155C, strain BEM2, active compounds read low",0.756 (active)
same,normalized growth,"locus YER167W, strain BCK2, active compounds read low",0.957
same,normalized growth,"locus YGL078C, strain dbp3, active compounds read low",0.999
same,normalized growth,"locus YGL086W, strain mad1, active compounds read low",0.909 (active)
same,normalized growth,"locus YGL248W, strain PDE1, active compounds read low",0.814 (active)
same,normalized growth,"locus YGR078C, strain PAC10, active compounds read low",0.818 (active)
same,normalized growth,"locus YGR135W, strain pre9, active compounds read low",0.854 (active)
same,normalized growth,"locus YGR229C, strain SMI1, active compounds read low",0.419 (active)
same,normalized growth,"locus YGR252W, strain gcn5, active compounds read low",0.792
same,normalized growth,"locus YHR030C, strain SLT2, active compounds read low",0.87 (active)
same,normalized growth,"locus YHR079C, strain IRE1 (second series), active compounds read low",0.904 (active)
same,normalized growth,"locus YHR094C, strain hxt1, active compounds read low",1.01
same,normalized growth,"locus YHR129C, strain ARP1, active compounds read low",0.73 (active)
same,normalized growth,"locus YHR200W, strain rpn10, active compounds read low",0.964
same,normalized growth,"locus YIL066C, strain RNR3, active compounds read low",0.61 (active)
same,normalized growth,"locus YIL073C, strain SPO22, active compounds read low",0.499 (active)
same,normalized growth,"locus YIL125W, strain kgd1, active compounds read low",1
same,normalized growth,"locus YIR030C, strain dcg1, active compounds read low",0.903 (active)
same,normalized growth,"locus YJL095W, strain BCK1, active compounds read low",0.113 (active)
same,normalized growth,"locus YJL134W, strain LCB3, active compounds read low",0.909 (active)
same,normalized growth,"locus YJL168C, strain set2, active compounds read low",0.983
same,normalized growth,"locus YJL187C, strain SWE1 (second series), active compounds read low",0.621 (active)
same,normalized growth,"locus YJR043C, strain POL32, active compounds read low",0.425 (active)
same,normalized growth,"locus YKL009W, strain mrt4, active compounds read low",0.993
same,normalized growth,"locus YKL068W, active compounds read low",1.01
same,normalized growth,"locus YKL085W, strain MDH1 (second series), active compounds read low",0.992
same,normalized growth,"locus YKL085W, strain MDH1, active compounds read low",0.992
same,normalized growth,"locus YKR001C, strain vps1, active compounds read low",0.882 (active)
same,normalized growth,"locus YLR039C, strain RIC1, active compounds read low",0.293 (active)
same,normalized growth,"locus YLR058C, strain SHM2, active compounds read low",0.643 (active)
same,normalized growth,"locus YLR102C, strain apc9, active compounds read low",1.01
same,normalized growth,"locus YLR262C, strain YPT6, active compounds read low",0.616
same,normalized growth,"locus YLR268W, strain sec22, active compounds read low",0.853 (active)
same,normalized growth,"locus YLR330W, strain CHS5, active compounds read low",0.82 (active)
same,normalized growth,"locus YLR342W, strain FKS1 (second series), active compounds read low",0.645 (active)
same,normalized growth,"locus YLR371W, strain rom2, active compounds read low",0.919
same,normalized growth,"locus YLR418C, strain cdc73, active compounds read low",0.673 (active)
same,normalized growth,"locus YML016C, strain PPZ1, active compounds read low",0.746 (active)
same,normalized growth,"locus YML032C, strain rad52, active compounds read low",0.927
same,normalized growth,"locus YML124C, strain tub3, active compounds read low",0.979
same,normalized growth,"locus YMR078C, strain ctf18, active compounds read low",0.973
same,normalized growth,"locus YMR223W, strain ubp8, active compounds read low",0.91
same,normalized growth,"locus YMR263W, strain SAP30, active compounds read low",0.455 (active)
same,normalized growth,"locus YMR307W, strain GAS1, active compounds read low",0.691
same,normalized growth,"locus YNL067W, strain RPL9B, active compounds read low",0.726 (active)
same,normalized growth,"locus YNL128W, strain TEP1, active compounds read low",0.816 (active)
same,normalized growth,"locus YNL233W, strain BNI4, active compounds read low",0.849 (active)
same,normalized growth,"locus YNL250W, strain rad50, active compounds read low",1.03
same,normalized growth,"locus YNL271C, strain bni1, active compounds read low",0.997
same,normalized growth,"locus YNL298W, strain CLA4, active compounds read low",0.981
same,normalized growth,"locus YNL307C, strain MCK1, active compounds read low",0.899 (active)
same,normalized growth,[2],0.522 (active)
same,normalized growth,"locus YNR052C, strain pop2, active compounds read low",0.927
same,normalized growth,"locus YOL012C, strain htz1",0.299
same,normalized growth,"locus YOL147C, strain pex11, active compounds read low",0.936
same,normalized growth,"locus YOR061W, strain CKA2, active compounds read low",0.871 (active)
same,normalized growth,"locus YOR069W, strain VPS5, active compounds read low",0.858 (active)
same,normalized growth,"locus YOR136W, strain idh2, active compounds read low",1.01
same,normalized growth,"locus YOR144C, strain elg1, active compounds read low",0.95
same,normalized growth,"locus YOR184W, strain ser1, active compounds read low",0.784 (active)
same,normalized growth,"locus YOR316C, strain cot1, active compounds read low",0.999
same,normalized growth,"locus YPR119W, strain clb2, active compounds read low",1.01
same,normalized growth,"locus YPR141C, strain kar3, active compounds read low",1.01
same,normalized growth,"locus YPR163C, strain tif3, active compounds read low",0.982
same,normalized growth,"locus YPR167C, strain met16, active compounds read low",0.952
same,normalized growth,"strain wtn01, active compounds read low",0.892 (active)
